Compound activity: PubChem BioAssay, National Center for Advancing Translational Sciences (NCATS)
A selection: hits, their analogues and other compounds. The true share with any hit is near 2.4%.
Pol eta inh-1 = blocks human DNA polymerase eta activity; Q9Y253; recombinant Pol eta, fluorescent DNA replication assay; Potency, µM (highest dose often 114 µM), usual class: inhibitors; 1.2% of 390,000 active; AID 588591
Target sequence (Q9Y253 whole entry, looked up): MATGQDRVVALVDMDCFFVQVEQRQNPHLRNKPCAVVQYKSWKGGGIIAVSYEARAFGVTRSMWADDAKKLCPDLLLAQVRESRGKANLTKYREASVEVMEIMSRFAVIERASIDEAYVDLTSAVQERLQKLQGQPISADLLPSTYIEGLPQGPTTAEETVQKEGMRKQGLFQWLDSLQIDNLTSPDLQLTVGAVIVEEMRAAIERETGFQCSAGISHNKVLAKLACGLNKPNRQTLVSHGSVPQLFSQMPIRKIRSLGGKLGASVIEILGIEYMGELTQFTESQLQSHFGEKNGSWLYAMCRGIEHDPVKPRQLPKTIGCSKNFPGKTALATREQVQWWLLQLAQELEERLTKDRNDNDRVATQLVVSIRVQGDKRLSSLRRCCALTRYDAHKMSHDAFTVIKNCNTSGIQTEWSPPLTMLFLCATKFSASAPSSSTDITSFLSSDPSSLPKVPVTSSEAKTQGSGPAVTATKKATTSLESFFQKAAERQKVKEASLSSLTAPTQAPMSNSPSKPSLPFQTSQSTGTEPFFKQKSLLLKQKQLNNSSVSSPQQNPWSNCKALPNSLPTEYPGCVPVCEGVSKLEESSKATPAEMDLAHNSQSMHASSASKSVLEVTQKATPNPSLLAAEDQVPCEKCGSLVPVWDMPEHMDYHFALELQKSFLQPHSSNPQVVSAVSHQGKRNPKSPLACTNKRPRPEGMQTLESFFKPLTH
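Pol eta at 10 nM preincubated with compounds 15 min at room temperature; reaction started with fluorescent substrate (50 nM final) and read kinetically at 0 and 10 min.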
Pol beta inh = blocks human DNA polymerase beta activity; P06746; Pol beta primer extension/strand displacement, fluorescence kinetic; Potency, µM (highest dose often 114 µM), most hits filed as inhibitors; 1.3% of 340,000 active
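Preincubation: enzyme (10 nM) with compound, 15 min, RT. Reaction: substrate added to 50 nM final. Reads: 0 and 10 min. Analysis: normalized, Hill fit.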
Tb PGK inh = blocks T. brucei phosphoglycerate kinase. P07378. PGK/GAPDH coupled, Kinase-Glo luminescence, 60 min. Potency, µM (series often up to 57.5 µM), usual class: inhibitors. 0.043% of 380,000 active. AID 602233; further: nearly all actives have a fitted effect of over 60% in size
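Luminescent ATP detection (Kinase-Glo Plus) follows a 60-minute room-temperature incubation, with wells lacking PGK as controls. Buffer: 100 mM TEA (pH 7.6), 5 mM MgCl2, 0.01% Tween-20. Coupling enzyme GAPDH (100 nM final) supplies unstable 1,3-BPG in-well.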
Pol kappa inh-1 = blocks human DNA polymerase kappa activity | Q9UBT6 | purified Pol kappa, fluorescent DNA synthesis assay, 10 min | Potency, µM (series often up to 107 µM), hits mostly inhibitors | 0.53% of 400,000 active | AID 588579
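First, compounds were pin-transferred onto 10 nM Pol kappa. After 15 min at room temperature, substrate was added to 50 nM final. Fluorescence was then measured kinetically at 0 and 10 min.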
FEN1 inh = inhibitors of human flap endonuclease 1. P39748. Recombinant FEN1 flap cleavage, fluorescence, 15 min. Potency, µM (doses to about 114 µM), usual class: inhibitors. 0.35% of 390,000 active. AID 588795; further: nearly all actives have a fitted effect of over 65% in size
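Steps: FEN1 (10 nM) dispensed; compound added by pin tool; 15 min at room temperature; substrate added to 50 nM final; reads at 0 min and 15 min; data normalized and fitted (four-parameter Hill).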
Pol iota inh = DNA polymerase iota (human) inhibition; Pol iota fluorescent replication assay, 10 min; 1% of 390,000 active; Potency, µM (highest dose often 115 µM), most hits filed as inhibitors; AID 588590; Q9UNA4
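Fluorescent replication assay read twice, at 0 min and 10 min after adding 50 nM (final) substrate. Enzyme (10 nM) and compounds were first incubated 15 min at room temperature; enzyme-free buffer wells were negative controls.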
Pol kappa inh-2 = confirmation of human DNA polymerase kappa inhibitors | purified Pol-kappa, fluorescent strand-displacement substrate | Potency, µM, most hits filed as inhibitors | AID 720501 | shares compounds with Pol eta inh-1 | 76% of 920 active
Pol eta inh-2 = confirmation of human DNA polymerase eta inhibitors; Potency, µM, hits mostly inhibitors; Pol eta primer extension, TAMRA/BHQ fluorescence, 10 min; shares compounds with Pol eta inh-1; 64% of 2,600 active; AID 720502
Of the large screens only hits and unclear results are named; the others gave an inactive call (follow-up assays come after a bar, where shown). The call rests on the fitted dose curve; in most records, active means well fitted curve in the direction sought with a large enough effect; inconclusive means small, poorly fitted or top-dose-only effect, or another doubt; inactive means no such curve, though single readings can be large; an effect the other way counts as inactive or inconclusive.

CCOC(=O)c1cnn(-c2ccc(C(=O)Nc3cc(OC)c(OC)c(OC)c3)cc2)c1N	none
COC(=O)c1c(C)[nH]c(C(=O)COc2ccc3ccc(=O)oc3c2)c1C	Pol eta inh-1 45µM, FEN1 inh inconclusive, Pol iota inh inconclusive (no result: Pol beta inh) | Pol eta inh-2 inconclusive
CC(=O)Nc1cccc(-c2nc3ccccc3s2)c1	none
CC(C)COc1ccc(C(=O)N2CCCCC2CCN2CCCCC2)cc1 (stereo unspecified)	Pol beta inh inconclusive
CN(C)CC1CCC/C(=C\c2ccc(OC(=O)/C=C/c3ccccc3)cc2)C1=O (stereo unspecified)	Pol eta inh-1 inconclusive (no result: Pol beta inh)
Cc1ccc(S(=O)(=O)N/N=C\c2ccc(C)o2)cc1	Pol eta inh-1 45µM, Pol beta inh 40µM, Pol kappa inh-1 inconclusive, Pol iota inh inconclusive | Pol eta inh-2 67
Cc1cc(/C=c2\sc3nc4ccccc4n3c2=O)c(C)n1-c1ccc(C(=O)O)cc1	Pol eta inh-1 22µM, Pol beta inh 22µM, Pol iota inh 45µM | Pol eta inh-2 inconclusive
C#CCOCCOCCOCCNc1nc(N2CCOCC2)nc(N2CCN(C(=O)[C@H](Cc3cc4ccccc4[nH]3)n3cc([C@@H](N)CC(C)C)nn3)CC2)n1	none
S=c1[nH]nc(-c2cc(-c3ccccc3)n[nH]2)n1/N=C/C(Br)=C/c1ccccc1	Pol eta inh-1 50µM, Pol beta inh 13µM, FEN1 inh inconclusive, Pol iota inh 22µM | Pol kappa inh-2 67
CN(C)c1ccc(NC(=O)CSCc2nc3c(nnn3Cc3ccc(F)cc3)c(=O)[nH]2)cc1	Pol eta inh-1 50µM, Pol beta inh 28µM, Pol kappa inh-1 inconclusive, Pol iota inh 28µM | Pol eta inh-2 inconclusive
O=C(O)c1cccc(N2CCCC2)c1	Pol eta inh-1 inconclusive, Pol iota inh inconclusive | Pol eta inh-2 76
CCOc1cc(C2c3c(-c4cc(C)ccc4O)n[nH]c3C(=O)N2CCCOC(C)C)ccc1O (stereo unspecified)	none
Cc1nc(CC(=O)Nc2ccc(C(N)=O)cc2)cs1	none
COc1cc(CN(C(=O)c2oc3ccccc3c2C)C2CCS(=O)(=O)C2)cc(OC)c1OC (stereo unspecified)	none
NC(Cc1cccc(-c2ccccc2CP(=O)(O)O)c1)C(=O)O (stereo unspecified)	FEN1 inh inconclusive (no result: Tb PGK inh)
COc1ccc(Cn2c(O)c(C=Nc3ccccc3C(=O)O)c3ccccc3c2=O)cc1	Pol eta inh-1 20µM, Pol beta inh inconclusive, FEN1 inh inconclusive, Pol iota inh inconclusive | Pol eta inh-2 67
Cc1ccc(-c2nnc3ccccc3c2C(=O)Nc2cccc(C(F)(F)F)c2)cc1	none
C/C=C\C=C/C(=O)Nc1cccc(C2=NOC3(C2)C[C@@H](C(N)=O)N(C(=O)C2(C)CC2)C3)c1 (stereo partly specified)	Pol eta inh-1 inconclusive, Pol iota inh 45µM | Pol eta inh-2 67
O=C(CSc1nc(=O)n2cc(Cl)ccc2n1)Nc1ccc2c(c1)OCCO2	Pol eta inh-1 28µM (no result: Pol beta inh) | Pol eta inh-2 inconclusive
Cc1cccc(/C=C(\C(=O)O)c2ccc(S(=O)(=O)N3CCCC3)s2)c1	Pol eta inh-1 13µM, Pol kappa inh-1 inconclusive, Pol iota inh inconclusive (no result: Pol beta inh) | Pol kappa inh-2 34 | Pol eta inh-2 inconclusive
Cc1cc(=O)oc2cc(OCC(=O)N3c4ccccc4NC(=O)C3(C)C)ccc12	Pol eta inh-1 56µM, Pol kappa inh-1 inconclusive, Pol iota inh 40µM (no result: Pol beta inh) | Pol eta inh-2 inconclusive
C=CCOCCN1C(=O)C2C3C=CC(C2C1=O)C1C2C(=O)N(CCOCC=C)C(=O)C2C31 (stereo unspecified)	Pol eta inh-1 20µM, Pol beta inh inconclusive, Pol kappa inh-1 inconclusive, Pol iota inh 28µM | Pol eta inh-2 67
COc1cccc(C(=O)NC2C(=O)N3C(C(=O)O)=C(COC(C)=O)CSC23)c1 (stereo unspecified)	Pol eta inh-1 50µM, Pol kappa inh-1 inconclusive, Pol iota inh inconclusive (no result: Pol beta inh) | Pol eta inh-2 76
N#CC1=C(N)Oc2n[nH]c(-c3cccnc3)c2C1c1ccc([N+](=O)[O-])o1 (stereo unspecified)	Pol eta inh-1 28µM, Pol kappa inh-1 inconclusive, Pol iota inh inconclusive | Pol eta inh-2 67
CCOC(=O)c1sc(N)c(C(=O)OCC)c1COC(=O)C1CC(=O)N(Cc2ccco2)C1 (stereo unspecified)	none
CN1N=C(C(F)(F)F)CC1=O	none
CCN(CC)c1ccc(NC(=O)CSc2ccsc2[N+](=O)[O-])c(C)c1	Pol eta inh-1 45µM, Pol beta inh 25µM, Pol kappa inh-1 inconclusive, Pol iota inh inconclusive | Pol kappa inh-2 60 | Pol eta inh-2 inconclusive
CCN(CC)C(=O)Cn1c(=O)n(-c2ccc(OC)cc2OC)c(=O)c2c(C)c(C(=O)N(CC)CC)sc21	none
CCc1c(C)sc(NC(=O)CC#N)c1C#N	Pol eta inh-1 22µM, Pol beta inh inconclusive, Pol kappa inh-1 inconclusive, FEN1 inh inconclusive, Pol iota inh 45µM | Pol eta inh-2 inconclusive
COc1ccc(NC(=O)c2c[nH]n3c(=O)cc(C4CCN(C(=O)OC(C)(C)C)CC4)nc23)cc1Cl	Pol eta inh-1 89µM, Tb PGK inh inconclusive, FEN1 inh inconclusive | Pol kappa inh-2 75 | Pol eta inh-2 85
O=C(CCC1N=C2c3ccccc3N=C(SCC(=O)NCc3ccco3)N2C1=O)NCc1ccco1 (stereo unspecified)	Pol eta inh-1 inconclusive, Pol beta inh 32µM, Tb PGK inh inconclusive, Pol kappa inh-1 inconclusive, Pol iota inh 13µM | Pol eta inh-2 inconclusive
Cc1cc2nc(-c3ccc(SCc4ccc(C(=O)O)cc4)nc3)[nH]c2cc1C	Pol eta inh-1 28µM, Pol beta inh 22µM, FEN1 inh inconclusive, Pol iota inh inconclusive | Pol eta inh-2 38
CCOC(=O)CCCC(=O)N1CCN(/[N+]([O-])=N/Oc2ccc([N+](=O)[O-])cc2[N+](=O)[O-])CC1	Pol iota inh inconclusive (no result: Pol eta inh-1, Pol beta inh, Tb PGK inh)
C/C=C/COC(=O)c1[nH]c2c(c1C)C(=O)CC(c1ccco1)C2 (stereo unspecified)	Pol eta inh-1 22µM, Pol beta inh 22µM, Pol kappa inh-1 79µM, Pol iota inh inconclusive | Pol eta inh-2 inconclusive
